FBPA coupling cs – qHTS Assay for Inhibitors of Fructose-1,6-bisphosphate Aldolase from Giardia Lamblia: Coupling assay counterscreen; coupling enzyme system counterscreen, AmpLite Red fluorescence; activity change, negative = inhibition, % at 58.2 µM, hits read low; actives 0.67% (n = 290,000); AID 2472, 2010; in the data active means activity change below about -30%
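Compounds tested against the coupling enzymes alone at 57.5 uM final; readout was AmpLite Red fluorescence (525/598 nm) after 20 min at RT.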
Tau FP inhib – qHTS for Inhibitors of Tau Fibril Formation, Fluorescence Polarization. AID 1468, 2008. actives 0.39% (n = 280,000). Potency, µM (top dose mostly 57.7 µM), for inactives: at the highest dose activity, negative = inhibition, usual class: inhibitors. Microtubule-associated protein tau (Homo sapiens), P10636. K18 P301L tau heparin fibrillization, Alexa594 FP, 6 h; further: potency means the concentration at half of the fitted maximal effect; nearly all actives have a fitted effect of over 55% in size
Target sequence (P10636 561-689 P618L limits assumed): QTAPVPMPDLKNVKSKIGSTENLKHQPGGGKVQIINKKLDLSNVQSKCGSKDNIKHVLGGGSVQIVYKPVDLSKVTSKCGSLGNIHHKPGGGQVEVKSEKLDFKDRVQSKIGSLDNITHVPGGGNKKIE
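Human tau K18 […] P301L fragment, 15 uM unlabeled plus 0.24 uM Alexa 594-labeled tau (final), with compound and 20 uM heparin in 100 mM sodium acetate pH 7; 6 hr at 37 C, then Alexa 594 FP read.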
Tau fluor cs – Counterscreen qHTS for Inhibitors of Tau Fibril Formation, Fluorescence Polarization | actives 0.93% (n = 280,000) | tau K18 P301L Alexa594 fluorescence, heparin fibrillization | Potency, µM (titrated, usually from 57.7 µM), for the others: at the highest dose activity change, negative = decrease | AID 1463, 2008; further: potency means the concentration at half of the fitted maximal effect; nearly all actives have a fitted effect of over 55% in size
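Human tau K18 P301L (15 uM unlabeled, 0.24 uM Alexa 594-labeled) in 100 mM sodium acetate pH 7 with 20 uM heparin, 6 hr at 37 C. ThT 30 uM added, 1 hr ambient; Alexa 594 FP and total fluorescence read at 555/632 nm.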
G9a inh – qHTS Assay for Inhibitors of Histone Lysine Methyltransferase G9a; G9a H3K9 monomethylation, AlphaScreen, 2 h; actives 8.8% (n = 350,000); Histone-lysine N-methyltransferase EHMT2 (Homo sapiens), Q96KQ7; AID 504332, 2011; Potency, µM (titrated, usually from 102 µM), for the others: at the top dose activity, negative = inhibition, usual class: inhibitors; further: potency means the concentration at half of the fitted maximal effect; nearly all actives have a fitted effect of over 75% in size
Target sequence (Q96KQ7 913-1193 limits assumed): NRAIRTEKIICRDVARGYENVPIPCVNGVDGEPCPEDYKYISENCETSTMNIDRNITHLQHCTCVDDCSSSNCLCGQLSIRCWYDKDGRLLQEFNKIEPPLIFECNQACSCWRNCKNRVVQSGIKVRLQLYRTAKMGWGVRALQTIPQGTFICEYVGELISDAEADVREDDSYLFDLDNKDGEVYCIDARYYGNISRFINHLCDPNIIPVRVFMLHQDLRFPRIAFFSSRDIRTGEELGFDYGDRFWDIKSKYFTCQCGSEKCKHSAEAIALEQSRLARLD
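Methyltransferase reactions run at room temperature for 2 h (20 nM enzyme, 500 nM biotin-H3K9 peptide, 20 uM SAM) after a 15 min compound preincubation; product detected by AlphaScreen beads and anti-H3K9me1 antibody.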
Tau fibril ThT – qHTS for Inhibitors of Tau Fibril Formation, Thioflavin T Binding; recombinant tau K18 P301L (four-repeat tau fragment), heparin-induced fibrillization, ThT fluorescence; Potency, µM (highest dose often 57.4 µM), for inactives: top-dose activity, negative = inhibition, most hits filed as inhibitors; actives 2.1% (n = 270,000); further: potency means the concentration at half of the fitted maximal effect; nearly all actives have a fitted effect of over 55% in size
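Tau K18 P301L fragment (15 uM unlabeled plus 0.24 uM Alexa 594-labeled) in 100 mM sodium acetate pH 7 with compound, fibrillization induced by 20 uM heparin for 6 hr at 37 C. Thioflavin T (30 uM) added, fluorescence read after 1 hr (ex 450, em 510 nm).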
Sfp PPTase inh – qHTS Assay for Inhibitors of Bacillus subtilis Sfp phosphopantetheinyl transferase (PPTase); actives 3.5% (n = 310,000); AID 1490, 2009; Biochemical Sfp PPTase activity, qHTS; Potency, µM, for the others: largest response in the series, negative = inhibition, most hits filed as inhibitors;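 further: the enzyme is Sfp with the accession as filed and its product quenches rhodamine fluorescence; potency means the concentration at half of the fitted maximal effect; 0% = enzyme reaction without inhibitor and -100% = no enzyme wells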
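Compounds were incubated with enzyme (final 15 nM) for 15 min at room temperature before substrate addition started the reaction. Fluorescence at 525 nm excitation, 598 nm emission was recorded immediately and after 30 minutes.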
An asterisk follows results filed as active; [ ] = remark or other dose. The list is not random: actives were taken first. Their share in the collection is about 11%. Unless noted, the call rests on the fitted dose curve; in most records, active means well fitted curve in the direction sought with a large enough effect; inconclusive means small, poorly fitted or top-dose-only effect, or another doubt; inactive means no such curve, though single readings can be large; an effect the other way counts as inactive or inconclusive. Unless noted, on the % scale 0 is the no-effect control and ±100 the full control effect.

What do the screens show for `CC(C)CC1=NN2C(=N)/C(=C\c3coc4ccccc4c3=O)C(=O)N=C2S1`?
FBPA coupling cs: 5; Tau FP inhib: inconclusive; Tau fluor cs: inconclusive; G9a inh: inconclusive; Tau fibril ThT: 32µM*; Sfp PPTase inh: -20%

What do the screens show for `CC1CCCN(CC(=O)Nc2cc(S(=O)(=O)N3CCOCC3)ccc2N2CCCC2)C1` (stereo unspecified)?
G9a inh: -13%[59 µM]

Results for CCCc1cnc2c(c1SCc1ccc(C(F)(F)F)cc1)c(=O)n(C)c(=O)n2C ?
Tau FP inhib: -3%; Tau fluor cs: -17%; G9a inh: inconclusive; Tau fibril ThT: -17%

Results for Cc1cc(C)c2c(c1)NC(C(=O)O)C1CC=CC21 (stereo unspecified) ?
FBPA coupling cs: 0; Sfp PPTase inh: 89µM*

Results for C(=N\Nc1nncc2ccccc12)/c1ccccc1 ?
FBPA coupling cs: -1; Tau FP inhib: -4%; Tau fluor cs: -7%; G9a inh: inconclusive; Tau fibril ThT: inconclusive; Sfp PPTase inh: 24%

How did CN(CCc1cn[nH]c1)C(=O)C1CCC(=O)N(CC2CCCCC2)C1 (stereo unspecified) do in these assays?
FBPA coupling cs: 2; Sfp PPTase inh: 12%

Results for CCCC(C)c1nnc(NC(=O)CCS(=O)(=O)Cc2ccccc2)s1 (stereo unspecified) ?
FBPA coupling cs: 4; G9a inh: 25µM*; Sfp PPTase inh: 50µM*

Results for CCS(=O)(=O)C1=NN2C(=N)/C(=C\c3ccc(OS(=O)(=O)c4ccccc4)cc3)C(=O)N=C2S1 ?
G9a inh: 40µM*; Sfp PPTase inh: inconclusive

Results for O=C(Cc1cccc2ccccc12)Nc1ccc(O)cc1C(=O)O ?
FBPA coupling cs: 10; G9a inh: 71µM*; Sfp PPTase inh: 1%

Results for CC(/C=N/n1c(-c2ccco2)n[nH]c1=S)=C\c1ccccc1 ?
FBPA coupling cs: 3; Tau FP inhib: -12%; Tau fluor cs: inconclusive; G9a inh: 1.3µM*; Tau fibril ThT: inconclusive; Sfp PPTase inh: inconclusive

Results for CCOc1ccccc1NC(=O)COc1coc(CN2CCCc3ccccc32)cc1=O ?
G9a inh: 50µM*

What do the screens show for `COc1ccc([N+](=O)[O-])cc1NC(=O)CSc1nc(C)cc(C)n1`?
FBPA coupling cs: -3; Tau FP inhib: 1%; Tau fluor cs: 1%; G9a inh: 2.5µM*; Tau fibril ThT: -4%; Sfp PPTase inh: 22µM*

How did CCN(CC)c1cc2c(cc1F)c(=O)c(S(=O)(=O)c1ccc(OC)cc1)cn2CC do in these assays?
Tau FP inhib: 0%; Tau fluor cs: -1%; G9a inh: -13%[59 µM]; Tau fibril ThT: 0%

What do the screens show for `CNC(=O)NC(=S)NC(=O)c1ccccc1Cl`?
FBPA coupling cs: 0; Tau FP inhib: -2%; Tau fluor cs: 2%; G9a inh: -36%; Tau fibril ThT: -8%; Sfp PPTase inh: -26%

Results for Cc1ccc(C(=O)NCc2n[nH]c(=S)n2-c2ccccc2)cc1[N+](=O)[O-] ?
FBPA coupling cs: 3; Tau FP inhib: 6%; Tau fluor cs: -6%; G9a inh: 10µM*; Tau fibril ThT: -2%; Sfp PPTase inh: 7%

Results for CCSc1nc2ccccc2c(OCc2ccccc2Cl)c1C(=O)OC ?
Tau FP inhib: inconclusive; Tau fluor cs: -23%; G9a inh: 118%[59 µM]; Tau fibril ThT: inconclusive

What do the screens show for `CCOc1ccc2nc(SCC(=O)Nc3ccc4[nH]c(=O)[nH]c4c3)[nH]c2c1`?
G9a inh: 40µM*

What do the screens show for `COc1ccc2c(c1)CC(C(=O)NCc1ccc(F)cc1)CO2` (stereo unspecified)?
Tau FP inhib: 3%; Tau fluor cs: 4%; G9a inh: -1%[59 µM]; Tau fibril ThT: 3%

Results for COc1cccc(Cn2c(=O)cnc3cnc(OCc4ccccc4)nc32)c1 ?
FBPA coupling cs: -1; G9a inh: 10%[0.501 µM]; Sfp PPTase inh: -2%

What do the screens show for `O=C(Nc1ccccc1)c1cccc2c(=O)c3c([nH]c12)CCCC3`?
Tau FP inhib: 7%; Tau fluor cs: 0%; G9a inh: -33%[59 µM]; Tau fibril ThT: 6%

Results for COC(=O)c1c(NC(C)=O)sc2c1CCCCC2 ?
FBPA coupling cs: 5; Tau FP inhib: -1%; Tau fluor cs: -6%; G9a inh: 8.9µM*; Tau fibril ThT: inconclusive; Sfp PPTase inh: 56µM*

What do the screens show for `COc1ccc(Nc2nc(N)c(C(=O)c3ccc(F)cc3)s2)cc1`?
FBPA coupling cs: 1; G9a inh: inconclusive; Sfp PPTase inh: inconclusive

Results for C(=N\N1CCN(Cc2ccccc2)CC1)/c1ccccc1 ?
FBPA coupling cs: 0; Tau FP inhib: 5%; Tau fluor cs: -4%; G9a inh: inconclusive; Sfp PPTase inh: 9%

How did O=C(CSc1nc2ccccc2n1CCc1ccccc1)NC1CCS(=O)(=O)C1 (stereo unspecified) do in these assays?
FBPA coupling cs: -6; Tau FP inhib: 5%; Tau fluor cs: -11%; G9a inh: 2µM*; Tau fibril ThT: -9%; Sfp PPTase inh: inconclusive

What do the screens show for `Cn1ncc2c(Nc3cccc(F)c3)ncnc21`?
Tau FP inhib: 1%; Tau fluor cs: -11%; G9a inh: 7%[59 µM]; Tau fibril ThT: -5%

Results for Cc1cc(C)cc(N2CCn3c2nc2c3c(=O)n(CCc3ccccc3)c(=O)n2C)c1 ?
Tau FP inhib: 2%; Tau fluor cs: -3%; G9a inh: -20%[59 µM]; Tau fibril ThT: -4%

Bioassay records as filed in PubChem BioAssay.
